# Source: PubChem BioAssay
# Results filed as inconclusive are left out. For part of these data: Entries with a potency or affinity are not part of this list. The source made the active and inactive calls. Unless noted, no rule for the calls is given here.
# What was measured:
# [1] = chitosan synthesis blockers in C. neoformans – flow cytometry, Cibacron Brilliant Red staining (AID 1347148); conditions: Cryptococcus neoformans chitosan, stronger effect = lower value; at 10 µM unless noted;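 also: compound exposure lasted three days at 37 degrees C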
# [2] = molecular target: ATP-dependent translocase ABCB1 (Homo sapiens) (UniProt P08183); experiment: P-glycoprotein substrate transport blockade – cell-based (AID 377; in the data active = fluorescence slope change above about 50%); conditions: MDR1-expressing cells, fluorescent substrate accumulation slope; stronger effect = higher value; concentration not given here
# [3] = blockers of polyQ-driven CASP3 activation – cell-based (AID 1583); conditions: polyglutamine-induced caspase-3 activation, cell assay; stronger effect = higher value;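 tested at 10 µM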
# [4] = yeast 75Q aggregation reduction – 75Q-TubU reporter (AID 1593); conditions: Yeast 75Q polyglutamine aggregation reporter
# [5] = restoration of touch response, mutant HTT neurons – whole organism, C. elegans mechanosensory neurons, N-terminal huntingtin (AID 1599); conditions: C. elegans polyQ-huntingtin mechanosensory neurons, stronger effect = higher value
# [6] = blockers of cytochrome c efflux from mitochondria – biochemical, purified mitochondria (AID 1603); conditions: stronger effect = lower value;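 also: mouse liver mitochondria challenged with calcium chloride; signal normalized to the plate average as 100%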
# [7] = polyglutamine aggregate formation blockers (AID 1604); conditions: polyglutamine-induced protein aggregation inhibition assay; stronger effect = higher value; tested at 2.5 µM
# [8] = glutamate transport activators, MN-1 cells, MN-1 cell line (AID 1612); conditions: MN-1 motor neuron cells, stronger effect = higher value;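 also: tested at 1 µM final; 0% = mean of DMSO vehicle wells on each plate; positive means more glutamate uptake than control and negative means less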
# [9] = GFP-Q80 aggregate reduction, neuronal-like cells, cell-based, NGF-treated PC12, GFPQ80 (AID 1614); conditions: PC12 NGF-treated GFP-polyQ80 inclusion reduction;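 also: lower means fewer inclusions and 0 means no inclusions at all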
# [10] = 75Q-TubH aggregate inhibition, S. cerevisiae, yeast (AID 1616); conditions: S. cerevisiae 75Q-TubH polyglutamine aggregation suppression; stronger effect = higher value
# [11] = compounds altering circadian rhythm period length – cell-based, LOPAC library, luminescence reporter (AID 2774); conditions: circadian reporter cells, at 7 µM, actives lie on both sides;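 also: values are relative to mean of DMSO wells on each plate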
# [12] = P. berghei load reduction in hepatocytes – cell-based, HepG2, luciferase luminescence, HepG2 viability, primary screen (AID 624349; in the data active = parasite load remaining mostly below about 12%, no sharp cut-off; inactive = mostly above about 10%;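 also: 100% = mean of DMSO negative control wells on the same plate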); conditions: P. berghei liver stage in HepG2, luciferase luminescence, concentration not given here; parasite load remaining: stronger effect = lower value; viability: measured here: HepG2 viability without parasites
# [13] = tested on: Hepatitis C virus NS3 helicase; experiment: blockers of NS3h binding to ssDNA – biochemical, fluorescence polarization, LOPAC1280 library, primary screen (AID 687035; in the data active = inhibition above about 37%); conditions: Purified HCV NS3 helicase, Cy5-dT15 ssDNA binding fluorescence polarization; stronger effect = higher value; concentration not given here
# [14] = compounds altering Cy5-DNA-NS3h complex signal – biochemical, LOPAC1280, artefact control for HCV NS3 helicase inhibitor project (AID 687037); conditions: Cy5-DNA-NS3h complex fluorescence interference counterscreen
# [15] = molecular target: NAD(+) hydrolase SARM1 (Homo sapiens) (UniProt Q6SZW1); experiment: blocking NAD cleavage by SARM1 SAM-TIR – cell lysate, NAD-Glo luminescence (AID 1508614;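 active = compound whose remaining NAD level is above about 45 nM, limit read from the data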;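 also: higher remaining NAD means stronger inhibition of SARM1 NADase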); conditions: SAM-TIR HEK293T lysate NADase, at 1 µM, stronger effect = higher value
# [16] = molecular target: Mitogen-activated protein kinase 7 (Homo sapiens) (UniProt Q13164); experiment: Gal4-ERK5 driven luciferase induction – cell-based, HTS, primary screen (AID 1508626;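 active = luciferase signal above three times the same-plate solvent-only control wells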;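 also: luciferase driven by Gal4-ERK5 fusion binding five Gal4 sites before minimal TATA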); conditions: HeLa Gal4-ERK5 transactivation, 18 h, at 5 µM, stronger effect = higher value
# [17] = compounds altering viability of human ES cells (AID 493140); conditions: human embryonic stem cell survival screen; stronger effect = higher value;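 also: cells exposed to compounds for four days before counting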
# ATP-dependent translocase ABCB1 (Homo sapiens), sequence (P08183 whole entry, looked up): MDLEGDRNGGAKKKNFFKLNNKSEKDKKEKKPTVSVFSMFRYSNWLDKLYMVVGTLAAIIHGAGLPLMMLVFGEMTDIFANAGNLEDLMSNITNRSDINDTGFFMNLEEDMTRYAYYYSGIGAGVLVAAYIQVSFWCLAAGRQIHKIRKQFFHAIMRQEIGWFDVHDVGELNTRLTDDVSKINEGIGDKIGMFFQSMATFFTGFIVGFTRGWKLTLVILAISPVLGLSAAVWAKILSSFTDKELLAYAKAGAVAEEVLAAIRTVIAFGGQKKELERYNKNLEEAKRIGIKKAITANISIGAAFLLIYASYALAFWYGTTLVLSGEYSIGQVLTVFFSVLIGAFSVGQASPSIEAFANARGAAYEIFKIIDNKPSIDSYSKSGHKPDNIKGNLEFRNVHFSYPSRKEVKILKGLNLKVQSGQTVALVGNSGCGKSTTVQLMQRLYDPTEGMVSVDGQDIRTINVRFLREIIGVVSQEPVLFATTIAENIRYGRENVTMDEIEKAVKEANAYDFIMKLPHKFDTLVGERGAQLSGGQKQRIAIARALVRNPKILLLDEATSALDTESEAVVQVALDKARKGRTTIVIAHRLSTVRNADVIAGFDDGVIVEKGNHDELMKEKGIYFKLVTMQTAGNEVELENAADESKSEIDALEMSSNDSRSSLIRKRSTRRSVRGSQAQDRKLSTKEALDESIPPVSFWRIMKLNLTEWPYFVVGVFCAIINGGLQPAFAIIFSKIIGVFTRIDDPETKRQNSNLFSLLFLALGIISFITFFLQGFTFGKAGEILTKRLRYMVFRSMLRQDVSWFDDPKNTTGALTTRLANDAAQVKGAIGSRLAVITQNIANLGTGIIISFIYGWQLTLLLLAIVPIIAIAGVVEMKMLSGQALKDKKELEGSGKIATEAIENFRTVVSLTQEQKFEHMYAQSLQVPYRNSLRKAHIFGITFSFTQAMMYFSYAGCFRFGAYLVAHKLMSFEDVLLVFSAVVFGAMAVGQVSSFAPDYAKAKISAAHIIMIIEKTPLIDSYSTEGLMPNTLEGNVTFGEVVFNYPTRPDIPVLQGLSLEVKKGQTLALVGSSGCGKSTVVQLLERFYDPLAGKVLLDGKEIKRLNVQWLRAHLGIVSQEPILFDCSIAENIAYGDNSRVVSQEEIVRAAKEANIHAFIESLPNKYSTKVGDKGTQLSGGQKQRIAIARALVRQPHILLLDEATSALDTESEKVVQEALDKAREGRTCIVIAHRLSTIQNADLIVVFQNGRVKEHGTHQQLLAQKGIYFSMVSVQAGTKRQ
# NAD(+) hydrolase SARM1 (Homo sapiens), sequence (Q6SZW1 whole entry, looked up, the tested form may be a part): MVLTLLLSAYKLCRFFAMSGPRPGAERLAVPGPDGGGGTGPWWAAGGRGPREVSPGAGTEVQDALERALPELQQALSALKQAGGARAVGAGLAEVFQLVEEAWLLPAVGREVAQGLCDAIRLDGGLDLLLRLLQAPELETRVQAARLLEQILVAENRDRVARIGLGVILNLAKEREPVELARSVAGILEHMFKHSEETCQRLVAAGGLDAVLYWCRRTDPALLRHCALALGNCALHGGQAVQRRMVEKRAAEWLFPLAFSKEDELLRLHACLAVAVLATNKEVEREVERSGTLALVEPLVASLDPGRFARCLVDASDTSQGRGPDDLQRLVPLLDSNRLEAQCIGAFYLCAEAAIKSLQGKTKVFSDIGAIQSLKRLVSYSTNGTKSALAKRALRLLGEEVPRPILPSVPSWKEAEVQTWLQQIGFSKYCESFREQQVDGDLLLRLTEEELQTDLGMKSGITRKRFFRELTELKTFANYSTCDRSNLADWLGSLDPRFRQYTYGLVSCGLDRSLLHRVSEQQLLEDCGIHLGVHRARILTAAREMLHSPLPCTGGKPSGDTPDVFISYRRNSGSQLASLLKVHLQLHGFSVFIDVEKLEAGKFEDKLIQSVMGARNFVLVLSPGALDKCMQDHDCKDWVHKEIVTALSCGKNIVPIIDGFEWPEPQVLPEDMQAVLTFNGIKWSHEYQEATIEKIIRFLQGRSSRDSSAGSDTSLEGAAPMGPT
# Mitogen-activated protein kinase 7 (Homo sapiens), sequence (Q13164 whole entry, looked up, the tested form may be a part): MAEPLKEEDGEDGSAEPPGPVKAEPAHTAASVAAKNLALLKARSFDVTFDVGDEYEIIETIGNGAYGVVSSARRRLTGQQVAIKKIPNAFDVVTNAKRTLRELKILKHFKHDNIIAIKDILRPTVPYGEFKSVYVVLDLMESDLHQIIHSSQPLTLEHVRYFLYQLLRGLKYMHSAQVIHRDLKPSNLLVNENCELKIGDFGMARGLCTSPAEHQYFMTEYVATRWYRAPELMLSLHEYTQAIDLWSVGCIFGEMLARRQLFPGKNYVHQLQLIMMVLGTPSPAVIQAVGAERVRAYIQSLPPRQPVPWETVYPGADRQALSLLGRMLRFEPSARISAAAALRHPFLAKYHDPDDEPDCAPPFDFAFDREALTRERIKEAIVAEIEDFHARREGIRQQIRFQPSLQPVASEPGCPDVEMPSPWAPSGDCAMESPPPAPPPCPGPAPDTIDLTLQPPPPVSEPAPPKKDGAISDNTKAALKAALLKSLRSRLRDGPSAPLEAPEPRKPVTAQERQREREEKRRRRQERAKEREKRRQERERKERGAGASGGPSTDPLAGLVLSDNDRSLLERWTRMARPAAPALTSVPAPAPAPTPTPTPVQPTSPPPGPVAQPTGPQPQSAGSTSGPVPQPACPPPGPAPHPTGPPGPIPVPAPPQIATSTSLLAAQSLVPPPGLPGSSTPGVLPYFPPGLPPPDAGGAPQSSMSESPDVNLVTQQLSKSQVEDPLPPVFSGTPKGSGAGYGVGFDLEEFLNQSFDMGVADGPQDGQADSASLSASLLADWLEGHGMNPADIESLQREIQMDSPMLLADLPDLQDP
structure (smiles),measurement,setting,value
CCCCCCCCCCCCCC(=O)O[C@H]1[C@H](C)[C@]2(O)[C@H](C=C(CO)C[C@@]3(O)C(=O)C(C)=C[C@H]23)[C@H]2C(C)(C)[C@@]12OC(C)=O,fold fluorescence,[1],4.29 [at 81.1 µM] (inactive)
O[C@@H]1[C@@H](O)[C@H](O)CN2CC[C@@H](O)[C@@H]12,fold fluorescence,[1],5.17 [at 264.3 µM] (inactive)
CC[C@H](C)[C@H]1O[C@]2(C=C[C@@H]1C)C[C@@H]1C[C@@H](C/C=C(\C)C(O[C@H]3C[C@H](OC)C(O[C@H]4C[C@H](OC)[C@@H](O)[C@H](C)O4)[C@H](C)O3)[C@@H](C)/C=C/C=C3\CO[C@@H]4[C@H](O)C(C)=C[C@@H](C(=O)O1)[C@]34O)O2 (some centres not stated),fluorescence slope change,[2],61.5% (active)
C=CCC1(CC(C)C)C(=O)NC(=O)NC1=O,inhibition,[3],-3.41%
same,score,[4],0.97
same,rescue above control,[5],1.21
same,cytochrome c release ratio,[6],0.94
same,inhibition of aggregation,[7],7.48%
same,glutamate uptake change,[8],5.4%
same,inclusion score,[9],2
same,aggregation suppression score,[10],1.15
C#CCN(C)[C@@H](C)Cc1ccccc1,period change,[11],0.185 h (inactive)
CN1CCN(C(=O)OC2c3nccnc3C(=O)N2c2ccc(Cl)cn2)CC1 (configuration not stated),period change,[11],-0.19 h (inactive)
COC(=O)[C@]1(O)C[C@@H]2O[C@@]1(C)n1c3ccccc3c3c4c(c5c6ccccc6n2c5c31)C(=O)NC4,parasite load remaining,[12],43.2% (inactive)
same,viability,[12],53.6%
C[C@H]1C2Cc3ccc(O)cc3[C@@]1(C)CCN2CC1CC1,inhibition,[13],0% (inactive)
same,fluorescence ratio (interference),[14],1 (inactive)
CC(=O)O[C@H]1C[C@H](O[C@H]2[C@@H](O)C[C@H](O[C@H]3[C@@H](O)C[C@H](O[C@H]4CC[C@@]5(C)[C@H](CC[C@@H]6[C@@H]5C[C@@H](O)[C@]5(C)[C@@H](C7=CC(=O)OC7)CC[C@]65O)C4)O[C@@H]3C)O[C@@H]2C)O[C@H](C)[C@H]1O[C@@H]1O[C@H](CO)[C@@H](O)[C@H](O)[C@H]1O,remaining NAD,[15],10 nM (inactive)
same,luciferase signal,[16],44 AU (inactive)
C=CC[C@]1(O)CC[C@H]2[C@@H]3CCC4=CC(=O)CCC4=C3C=C[C@@]21C,remaining NAD,[15],10 nM (inactive)
same,luciferase signal,[16],60 AU (inactive)
C[N+]1([O-])[C@@H]2CC[C@H]1CC(OC(=O)C(CO)c1ccccc1)C2 (some centres not stated),fluorescence slope change,[2],74.3% (active)
same,survival,[17],35.2 (inactive)
same,parasite load remaining,[12],113% (inactive)
same,viability,[12],87.7%
CC(N)C(O)c1ccccc1 (configuration not stated),fluorescence slope change,[2],4.9% (inactive)
same,inhibition,[3],-49.8%
same,score,[4],1.3
same,rescue above control,[5],-2.3
same,cytochrome c release ratio,[6],0.86
same,inhibition of aggregation,[7],86.1%
same,glutamate uptake change,[8],4.9%
same,inclusion score,[9],2
same,aggregation suppression score,[10],1.78
CCOC(=O)C1(c2ccccc2)CCN(C)CC1,inhibition,[3],15%
same,score,[4],1.03
same,rescue above control,[5],5.54
same,cytochrome c release ratio,[6],0.93
same,inhibition of aggregation,[7],7.48%
same,glutamate uptake change,[8],5.98%
same,inclusion score,[9],2
same,aggregation suppression score,[10],1.14
